From PubChem BioAssay
HCV inhibitor = inhibitors of hepatitis C virus infection. Huh7.5.1 HCVcc-Cre infection, luciferase reporter, 44 h. Potency, µM (titrated, usually from 41.8 µM), inactives show at the top dose activity change, negative = inhibition, actives largely listed as inhibitors. AID 651820. hit rate 3.4% among 340,000; note: potency is the fitted concentration of half-maximal effect
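Reporter virus HCVcc-Cre (~0.5 moi) infects cells exposed to compound; seeding density 1,000 cells/well with 4 h settling beforehand. Luminescence, 15 sec read, taken 44 h post-infection following a 15 min RT substrate incubation.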
FMDV inh = foot and mouth disease virus antiviral activity | hit rate 1.2% among 410,000 | Potency, µM (titrated, usually from 57.9 µM), without a hit: at the highest dose activity change, negative = inhibition, hits mostly inhibitors | FMDV antiviral cell-based qHTS; calls by dose curve; tested in HEK293T cells; note: read-out not given here; potency is the fitted concentration of half-maximal effect; nearly all actives have a fitted effect of over 45% in size
HCMV inh = inhibitors of human cytomegalovirus | HFF cells, HCMV-luciferase reporter, 72 h; hits give low values | activity change, negative = inhibition, % at 57.5 µM | hit rate 4.5% among 410,000 | AID 1259415; in the data active = activity change below about -60%; inconclusive = no clear call, values can overlap the other calls; inactive = above about -39%
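After 16 h attachment at 37C, HFF cells received test compound and HCMV-luciferase (1 PFU/cell); reporter luminescence read 72 h later, data normalized against buffer-only and known inhibitor Salinomycin.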
AmpC inh detg = AmpC beta-lactamase inhibition with detergent present. AmpC hydrolysis of nitrocefin, absorbance 480 nm, 0.01% Triton. AID 485294. hit rate 0.041% among 370,000. P00811. Potency, µM (series often up to 114 µM), without a hit: top-dose activity change, negative = inhibition, hits mostly inhibitors;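 note: potency is the fitted concentration of half-maximal effect; 0% = no-compound wells and -100% = no-enzyme wells; nearly all actives have a fitted effect of over 25% in size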
Target sequence (P00811 whole entry, looked up): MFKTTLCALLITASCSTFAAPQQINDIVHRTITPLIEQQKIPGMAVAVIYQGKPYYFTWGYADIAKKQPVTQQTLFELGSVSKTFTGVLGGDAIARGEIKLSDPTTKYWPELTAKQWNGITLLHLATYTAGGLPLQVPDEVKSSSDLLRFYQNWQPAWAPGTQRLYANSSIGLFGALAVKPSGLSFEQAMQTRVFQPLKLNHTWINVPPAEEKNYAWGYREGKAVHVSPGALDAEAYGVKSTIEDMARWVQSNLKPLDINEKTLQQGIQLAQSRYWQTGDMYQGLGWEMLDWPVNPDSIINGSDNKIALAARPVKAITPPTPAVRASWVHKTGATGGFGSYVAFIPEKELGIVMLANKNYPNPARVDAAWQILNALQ
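AmpC (5.3 nM in the dispensed reagent) in 20 mM phosphate pH 7.0 with 0.01% (detergent screen) or 0.0001% Triton X-100 was preincubated with compounds for 15 min at room temperature. Nitrocefin was then added from an 800 uM solution, and hydrolysis was followed at 480 nm.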
AmpC no deterg = inhibitors of E. coli AmpC beta-lactamase without detergent; P00811; AmpC nitrocefin hydrolysis, absorbance 480 nm, 0.0001% Triton; Potency, µM (top dose mostly 57.1 µM), for the others: at the highest dose activity change, negative = inhibition, usual class: inhibitors; hit rate 0.52% among 330,000; AID 485341;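 note: potency is the fitted concentration of half-maximal effect; plate controls were no compound for no effect and no enzyme for full effect; nearly all actives have a fitted effect of over 20% in size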
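20 mM phosphate pH 7.0 + 0.01% (detergent screen) or 0.0001% Triton X-100; 5.3 nM AmpC reagent; cpd preinc 15 min RT; nitrocefin (800 uM stock) to start; A480 q20 s × 4 min; Activity was normalised to no-enzyme and no-compound control wells.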
An asterisk follows results filed as active; ? = inconclusive; / = no result given; + = active, no number. Compounds with a hit are over-represented: about 7.3% of the library has one in this group of screens. Unless noted, calls come from the whole dose curve; as a rule, active = well fitted curve in the direction sought with a large enough effect; inconclusive = small, poorly fitted or top-dose-only effect, or another doubt; inactive = no such curve, though single readings can be large; an effect the other way counts as inactive or inconclusive. Unless noted, % is set by controls: 0 for no effect and ±100 for the full control effect.

SMILES	HCV inhibitor	FMDV inh	HCMV inh	AmpC inh detg	AmpC no deterg
Cc1ccc(CN(Cc2cc3cccc(C)c3[nH]c2=O)C(=S)NCCCN(C)C)cc1	35.5µM*	-15.5%	?	-2.3%	14.0%
COc1ccc(OCc2cccc(C(=O)O)c2)cc1	4.0%	1µM*	-18.3	2.6%	-8.5%
CCC(NC(=O)c1cc(COc2ccc(F)cc2Cl)on1)c1ccncc1 (stereo not given)	3.98µM*	-14.5%	?	3.9%	56.6%
Cc1[nH]c2ccccc2c1C(=O)CCl	?	25.1µM*	?	-5.4%	-18.1%
COc1cccc(CN2CCC(n3cc(C(=O)NC4CCCC4)nn3)CC2)c1O	/	-17.1%	/	/	/
CCCCc1c(C)c(C#N)c2[nH]c3ccccc3n2c1=O	-17.1%	22.4µM*	-72.9*	-0.9%	-26.0%
COc1ccccc1NC(=S)NC1CCCCCCCCCCC1	4.47µM*	-12.5%	-61.3*	-13.0%	-54.7%
CCN(Cc1ccccc1)C(=O)COC(=O)c1c(C)nsc1NC	11.2µM*	?	-66.4*	0.5%	-12.0%
CC(=O)Nc1sc(N/N=C/c2ccccc2F)nc1-c1ccc(C)cc1	12.6µM*	74.1%	-1.1	-2.3%	-39.0%
CC(C)CNC(=O)Nc1ccc(F)c(Cl)c1	9.7%	93.5%	88.1	0.1%	-33.5%
CCC(C)NC(=O)c1c(F)c(F)c(F)c(F)c1F (stereo not given)	13.2%	-16.5%	-67.7*	1.4%	-1.4%
COc1ccc(-n2ncc(C(=O)NCCc3ccsc3)c2C2CCN(C(=O)OC(C)(C)C)CC2)cc1	/	10.7%	+	21.8%	/
CCCOc1ccc(CN2C(=O)C(=O)c3cccc(C)c32)cc1	/	-13.2%	-19.4	13.2%	/
Cc1ccc(S(=O)(=O)N2CCC(C(=O)Nc3ccccc3N3CCCC3)CC2)cc1C	?	-9.9%	-36.8	-7.1%	-4.5%
COc1ccc(CC2(CO)CCN(Cc3cnn(-c4ccc(F)cc4)c3)CC2)cc1	10µM*	?	-10.3	2.3%	65.1%
COc1ccc2[nH]c3c(c2c1)CCN1C(=O)C(CC(=O)NCc2ccc(OC)c(OC)c2)C[C@H](C(=O)N2CCOCC2)[C@@]31C (stereo not given in full)	13.1%	-18.3%	3.5	/	81.4%
Cc1ccc(CSc2nc3ccccc3cc2C=O)cc1	?	?	-97.0*	-2.1%	6.4%
NS(=O)(=O)c1ccc(CNC(=O)/C=C/c2cccc(Cl)c2)cc1	1.6%	-16.8%	5.3	-6.3%	-15.3%
Cc1cc(C)n(-c2nc(NCCC(C)C)c3c4c(sc3n2)COC(C)(C)C4)n1	-4.6%	0.0%	-95.7*	?	-17.7%
c1ccc(C[C@H]2CN=C(Nc3ccccc3)N2CC2CCCCC2)cc1	-28.8%	-13.8%	21.1	/	1.5%
CN1CCC(NC(=O)c2cc(-c3cccc(Br)c3)nc3ccccc23)CC1	11.2µM*	-5.3%	-29.7	-1.4%	30.7%
CN(CCO)C(=O)c1cn(C2CCCN(Cc3ccc4ccccc4c3)C2)nn1 (stereo not given)	/	-22.1%	/	/	/
CC(=O)N1c2ccc(S(=O)(=O)N3CCC(C(=O)Nc4cccc(C(F)(F)F)c4)CC3)cc2CC1C (stereo not given)	2.51µM*	?	-89.2*	1.5%	26.4%
Cc1nn(-c2ccccc2)nc1C(=O)Nc1cccc(C(=O)NC2CC2)c1	/	31.6µM*	-4.3	/	/
COc1ccc(C2=NN(C(=O)c3cccs3)C(c3ccccc3OC)C2)cc1OC (stereo not given)	10µM*	-14.9%	-38.4	2.1%	-7.6%
SMILES	HCV inhibitor	FMDV inh	HCMV inh	AmpC inh detg	AmpC no deterg
O=[N+]([O-])c1ccc(-c2nc(C(Cl)Cl)c3ccccc3n2)cc1	2µM*	-11.9%	-102.4*	-5.3%	-40.3%
CCN(CC)c1ccc2cc(NC(=O)CCC(=O)O)c(=O)oc2c1	3.6%	/	-66.4*	?	-12.6%
O=C(N=Nc1c(O)[nH]c2ccc(Br)cc12)c1ccco1	/	7.5%	2.0	/	/
Cc1cccc(CN2C[C@]34CC[C@@H](C[C@@H]3S2(=O)=O)O4)c1	7.08µM*	-9.2%	19.4	-3.3%	-24.6%
Cc1ccc(Nc2sc(C(=O)c3ccc(F)cc3)c(N)c2S(=O)(=O)c2ccc(C)cc2)cc1	/	-8.1%	-7.9	20.0%	/
CNS(=O)(=O)c1cnccc1N1CCN(c2cccc(Cl)c2)CC1	-6.1%	-28.7%	-15.0	6.5%	/
Cn1c(SCC(=O)NC(C)(C)C)nnc1-c1ccc(C(C)(C)C)cc1	?	/	-60.5*	-9.4%	18.3%
Oc1c(C(c2ccccc2F)N2CCN(Cc3ccccc3)CC2)sc2nc(-c3ccco3)nn12 (stereo not given)	/	22.0%	9.7	10.0%	/
CN1C(=O)N(CC(=O)N2CCN(S(=O)(=O)Cc3ccccc3)CC2)C(=O)C12CCCCC2	1.8%	0.0%	-23.8	0.0%	34.2%
COc1cc(/C=C/C(=O)c2ccc([N+](=O)[O-])o2)ccc1O	?	?	-77.0*	-4.2%	-11.1%
CCCOc1ccccc1C1NC(=O)NC(C)=C1C(=O)OCc1ccccc1 (stereo not given)	?	?	?	-9.7%	7.7%
COCCN(C(=O)CNC(=O)c1ccco1)C(C(=O)NC1CCCC1)c1ccccc1F (stereo not given)	-4.6%	17.0%	16.8	3.3%	0.0%
C[C@H](CO)N1C[C@H](C)[C@@H](CN(C)CC2CCCCC2)Oc2ccc(NC(=O)CCN3CCOCC3)cc2C1=O	33.2%	19.7%	4.4	/	137.5%
COc1cccc(-c2nn3c(=O)cc(CN4CCN(C(=O)COc5ccccc5C)CC4)nc3s2)c1	/	3.55µM*	12.9	-3.0%	/
COC(=O)COc1ccc(-c2nnc(Nc3ccc(O)cc3)c3ccccc23)cc1	/	?	-106.7*	-8.0%	/
CCOC(=O)c1[nH]c2ccc(OC)cc2c1NC(=O)CN1CCc2ccccc2C1	?	?	?	?	40.3%
Cc1ccccc1NS(=O)(=O)c1ccc(C(=O)NN2CCCCC2)cc1	10.8%	-16.3%	-8.8	15.9%	33.5%
COc1ccc(/C=N/NC(=O)c2cccc([N+](=O)[O-])c2)c2ccccc12	?	-27.9%	-26.6	-6.4%	-10.2%
Oc1ccc(/C=N/N(c2ccccc2)c2ccccc2)c(O)c1O	/	/	27.7	3.7%	28.2µM*
Cc1cccc(NC(=O)c2cccc(OC(=S)N3CCOCC3)c2)c1	?	0.5%	-29.4	-13.3%	-8.7%
CN(CC(=O)Nc1ccccc1Cl)C(=O)c1cccc(S(=O)(=O)N2CCN(c3ccc(F)cc3)CC2)c1	5.62µM*	-16.1%	-80.0*	-7.1%	62.4%
CC(=O)N1N=C(c2ccccc2)CC1c1cn(Cc2ccccc2)c2ccccc12 (stereo not given)	25.1µM*	31.6µM*	-87.1*	-8.3%	-29.6%
CC[C@]12c3[nH]c4ccccc4c3CCN1C(=O)C(CC(=O)NCc1cccc(C(F)(F)F)c1)C[C@@H]2C(=O)N1CCN(C(=O)c2ccco2)CC1 (stereo not given in full)	?	20.4%	-24.0	/	205.9%
CC(C)CC(=O)N1CCN(Cc2ccc(Cl)cc2)CC1	-7.9%	-25.3%	33.7	?	11.7%
